Reference: the supplement of paper PMC10681739

target: RUNX1 (UniProt Q01196); assay: RUNX1 binding intensity (PBM fluorescence) in presence of ETS1, normalised to RUNX1-only experiment (arbitrary fluorescence units); higher = stronger binding; conditions: RUNX1 concentration 2 nM; ETS1 concentration 25 nM
Protocol: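 Cooperative gcPBM on 36-bp genomic probes with neighbouring ETS1 and RUNX1 sites. Recombinant human RUNX1 (2 nM) was incubated alone or with ETS1 (25 nM) and detected with anti-RUNX1 antibody plus Alexa488 secondary. Values are medians over 4 replicate spots; the RUNX1+ETS1 data were normalised to the RUNX1-only data. The probes sit in constant array flanks that are not printed.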
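Note: Full-length recombinant human ETS1 or RUNX1 bound to double-stranded 36-bp genomic probes on microarrays, detected by protein-specific primary antibody and Alexa488 secondary, spot fluorescence as median of four replicate spots.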

Chain of RUNX1 (Q01196 whole entry): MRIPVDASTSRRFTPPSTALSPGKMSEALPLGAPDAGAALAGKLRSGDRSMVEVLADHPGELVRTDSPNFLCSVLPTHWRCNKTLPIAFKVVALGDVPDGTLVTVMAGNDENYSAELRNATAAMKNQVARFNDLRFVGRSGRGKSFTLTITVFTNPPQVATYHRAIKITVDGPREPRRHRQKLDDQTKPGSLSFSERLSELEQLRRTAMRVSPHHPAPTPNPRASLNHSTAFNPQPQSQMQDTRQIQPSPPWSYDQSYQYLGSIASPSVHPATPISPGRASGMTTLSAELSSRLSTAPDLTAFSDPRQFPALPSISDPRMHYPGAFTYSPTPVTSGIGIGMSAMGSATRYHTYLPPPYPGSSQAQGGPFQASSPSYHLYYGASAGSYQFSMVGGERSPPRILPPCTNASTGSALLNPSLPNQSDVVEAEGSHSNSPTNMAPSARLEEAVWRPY

Row | Sequence | RUNX1 binding intensity
1 | TGGGTGCCGGATTCGGTGAGTGTGGTTCTCATGATG | 895
2 | TGCTTTTCAGGTGCAGGAAGTGGTTTGCCTTTGCCC | 1200
3 | TCTGGGGGAGGGGAAGGATGTGGTTTGCAGAGCGGA | 1470
4 | AGAGCGAGGAGGACTTCCTGCGGCAGGTCGGCGTGA | 1080
5 | TCTCTACTTCCCATTATTTCTGTGGTTAATTTCACC | 13500
6 | GTGAGCCTGTAAAGGAAATTGAGGTTATGTGGCTCA | 864
7 | GCCCCCGGCTGGGCAGGATGTGGTGGCAGCTGCAGG | 1320
8 | AGCACTTCCGTTTGGGCAGGGCTGCGGGCCGGAGGG | 2130
9 | TTTGTGCCCCAACTTCCTCTGTGGCTTTTGGGTGGG | 1480
10 | CTGGGGAGGAAGCCTGAGGTGTGTGGTTTTGTTAAC | 983
11 | GTAGCTCCTCCCACTTCCCGTGGTTTTCGGTTGAAC | 2760
12 | CGGCTGGCAGGAAGTGGCCACTTGAACCGCAGATGC | 3880
13 | CAGACACCAACGCTCGGAAACCGCCAGACACCAAGG | 888
14 | GGGACGGGGAGGGCAGGATGTGGTCGCTCTTCCCTC | 1750
15 | TTTAGACACCGCTTCCTGCCACAAGCCCAAGACTTA | 3470
16 | CCCGCTGTCACTTCCTGCTTCCCTCCCGCACACGTG | 3690
17 | GTGGCGGGGCGGAAGTTCACATGTGTGGTATGTAGA | 1430
18 | GGCGGATGGGGAGAAGAGAGTGGCTGTGGTCTCTGG | 712
19 | CCCGCGACACAAGGCGGATGTGGTACCCTCACTTGT | 1200
20 | GCAGAAACAGGAAGAGACAGGGCTGACCGCAGCAGG | 2340

Row | Sequence | RUNX1 binding intensity
21 | TCGCCCACTTCCCCACCTCTCAAAAGACCACAGGCA | 2140
22 | GAAGCAGACAGGAAGTGGGTCTGAGCGGTGGAGGGA | 1910
23 | GATGGTGTCTTTTGGGGATGTGGGTTTGGGGGATGG | 961
24 | AAAAGGCACCAGGAAATGACAGCACCGCAGCACGCC | 871
25 | GACATGCTCCGGAAGCTTGAGGTTTTAACGTTAAGG | 1390
26 | CTTCTGGCGGAAGCGGCACAAGCCGCAGTACAGCGC | 1190
27 | TAAAACACCAGGAAACTCTGTGGTGAGTGGGAGGTG | 903
28 | TCCTCCATGCAGGAAAACCTCTGTGGTCTGGGAGCT | 862
29 | ACTTACTTCCCGACGTCACAGCCACCGAAACCACAG | 2090
30 | AGGGCTGAAACAGGATGTGGTGAGTGAGGTAGGGTG | 3160
31 | CAGAGAAACAGGAAGAACAGTGGTTTCAACTGAAAT | 939
32 | TATTCAGGCTTCCGGGTGATGTTTGTGGCCACCCGG | 1510
33 | GCTGAGGCCGGAAGAGGGTGGGGCCGCGGTGGCTAG | 1260
34 | GGGAGGCCCCATCCTGTGTGGCTGTGGCTTTTGCCT | 1020
35 | CACTTCCCGTGGGAGGATCTTGGGCTGCGGCTAGGG | 1850
36 | CTCACCCCTGGAGGATGTGGGTTTCCAGGCTGACAG | 1190
37 | GCCTGTGGAGTTGCAGGATGTGGTTGGCGAAAAGAA | 1360
38 | TGAAACCCAGCAGGATGTGGGTTAACGGCAGGGGAG | 2250
39 | TCTTCAGGCGTCTTTCCGGTGGTGGTCGTTTTTGCT | 1390
40 | TTCTGTAGCTTAGGATGTGGGTTTCTTTGTTTCTGA | 1030
